Experimental data taken from PubChem BioAssay (Tox21).
Unmarked numbers belong to inactive results. Results filed as inconclusive are left out. A call without a number means that no potency is given here. The source made the active and inactive calls. Unless noted, calls follow the shape of the full dose curve.

What was measured:
[1] = Nuclear factor erythroid 2-related factor 2/antioxidant responsive element (Nrf2/ARE) small molecule agonists: luciferase reporter gene qHTS assay in human keratinocytes (AID 1919969); also: nearly all actives have a fitted effect of over 35% in size
[2] = molecular target: Gonadotropin-releasing hormone receptor (Homo sapiens) (UniProt P30968); test: Human gonadotropin-releasing hormone receptor (GnRHR) small molecule agonists, calcium flux assay in GnRHR-HEK293 cells (AID 1920063); also: nearly all actives have a fitted effect of over 35% in size; also: potency is read from the fitted curve at half-maximal effect
Outline: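 Stable human GnRHR HEK293 line. 18 h plating, then calcium dye for 1 h at 37 C. Agonist-mode compound addition from DMSO stocks; fluorescence monitored 3 min.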

[3] = molecular target: KiSS-1 receptor (Homo sapiens) (UniProt Q969F8); test: Human kisspeptin (KISS1R) small molecule agonists, calcium flux assay in KISS1R-HEK293 cells (AID 1920064; active = well fitted activation curve with a large enough effect in the repeat runs)
Outline: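 After overnight (18 h) culture at 37 C/5% CO2, human KISS1R-HEK293 cells received calcium dye for 1 h, then test compound; emission at 540 nm (excitation 480 nm) was tracked for 3 min.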

[4] = G protein-coupled receptor (GPCR) small molecule agonists, calcium flux assay: HEK293 wild type cell line counter screen (AID 1920065)
Outline: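 Following 18 h incubation at 37 C/5% CO2, plates got calcium dye for 1 h; compounds, ATP or DMSO were then pinned in and fluorescence followed kinetically (480/540 nm).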

[5] = p53 small molecule agonists, cell-based qHTS assay with human liver microsomes (AID 1963577);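 also: p53 response element beta-lactamase reporter cells with liver microsomes plus NADPH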
Outline: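 In this qHTS, p53 response-element beta-lactamase cells receive test compound together with a microsome/NADPH activating system (0.5 mg/mL final each) and are incubated 16 h at 37 C before LiveBLAzer fluorescence detection.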

[6] = p53 small molecule agonists, cell-based qHTS assay with rat liver microsomes (AID 1963578)
Outline: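 Agonist mode in p53RE-bla reporter cells, with compounds co-incubated 16 h at 37 C alongside 0.5 mg/mL rat liver microsomes and 0.5 mg/mL NADPH (final), followed by a 2 h LiveBLAzer detection step.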

[7] = p53 small molecule agonists, cell-based qHTS assay with rat liver microsomes: qHTS cell viability counter screen (AID 1963580); also: nearly all actives have a fitted effect of over 45% in size
Outline: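 Cytotoxicity counter screen: intracellular ATP measured by CellTiter-Glo luminescence in the same wells as the beta-lactamase reporter read, on HCT-116 p53RE-bla cells exposed 16 h at 37 C to compounds with rat liver microsomes and NADPH, each 0.5 mg/mL final.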

[8] = p53 small molecule agonists, cell-based qHTS assay: qHTS cell viability counter screen (AID 1963581); also: nearly all actives have a fitted effect of over 45% in size; also: potency is read from the fitted curve at half-maximal effect
Outline: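 qHTS counter screen: 16 h compound exposure at 37 C of p53RE-bla HCT-116 cells (4,000 per well, seeded 5 h prior), cell viability by ATP luminescence.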

[9] = p53 small molecule agonists, cell-based qHTS assay (AID 1963582; active = well fitted activation curve with a large enough effect in the signal ratio in the repeat runs, not every such curve was filed as active; the % refers to the signal ratio)
Outline: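 Measured: fluorescence from cleaved LiveBLAzer substrate. System: p53RE-bla cells, 16 h compound treatment at 37 C, 2 h substrate step at room temperature.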

[10] = molecular target: 5-hydroxytryptamine receptor 2A (Homo sapiens) (UniProt P28223); test: 5-hydroxytryptamine receptor 2A (HTR2A) small molecule antagonists, cell-based qHTS assay (AID 1963586); also: nearly all actives have a fitted effect of over 45% in size
Outline: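 CHO cells stably expressing human HTR2A were plated for 18 h at 37 C, then loaded with calcium dye for 1 h. Compounds were preincubated 5 min at room temperature before DOI (4 nM solution) was added. Kinetic fluorescence was read for 3 min.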

[11] = molecular target: Muscarinic acetylcholine receptor M1 (Homo sapiens) (UniProt P11229); test: Cholinergic receptor muscarinic 1 (CHRM1) small molecule antagonists, cell-based qHTS assay (AID 1963588); also: nearly all actives have a fitted effect of over 40% in size
Outline: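 Compounds were tested at 15 concentrations in three independent runs. Dye-loaded CHRM1-CHO cells were exposed 5 min at room temperature before stimulation by acetylcholine added at 50nM. Intracellular calcium was read kinetically on FDSS for 3 min.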

[12] = molecular target: Muscarinic acetylcholine receptor M1 (Homo sapiens) (UniProt P11229); test: Cholinergic receptor muscarinic 1 (CHRM1) small molecule agonists, cell-based qHTS assay (AID 1963589); also: nearly all actives have a fitted effect of over 35% in size
Outline: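 Kinetic fluorescence (1 s intervals) of calcium-sensitive dye in human M1 CHO cells after compound addition; cells pre-incubated 18 h at 37 C/5% CO2 and dye-loaded 1 h.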

[13] = cAMP Responsive Elements (CRE) small molecule agonists, cell-based qHTS assay (AID 1963590)
Outline: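 Test agents in DMSO were incubated 3 h at 37 C/5% CO2 with CRE-bla HEK 293T cells seeded 18 h earlier; LiveBLAzer B/G FRET substrate was added and read after 2 h at room temperature.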

[14] = cAMP Responsive Elements (CRE) small molecule antagonists, cell-based qHTS assay (AID 1963591; active = well fitted inhibition curve with a large enough effect in the signal ratio in the repeat runs, not every such curve was filed as active; the % refers to the signal ratio)
Outline: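 Reporter line CRE-bla HEK 293T in dialyzed-FBS DMEM; cells preincubated 18 h, treated 3 h with compound plus NKH477 (0.25 uM final); LiveBLAzer FRET, 2 h RT.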

[15] = molecular target: Beta-2 adrenergic receptor (Homo sapiens) (UniProt P07550); test: Adrenergic beta2 receptor (ADRB2) small molecule antagonists, cell-based qHTS assay (AID 1963592); also: series mostly up to about 92 µM; nearly all actives have a fitted effect of over 50% in size
Outline: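 Assay format: CHO-ADRB2 cells, 18-20hr seeding at 37C/5% CO2, then compound plus 1nM isoproterenol agonist mix for 0.5hr RT. Homogeneous time-resolved fluorescence cAMP detection after 1hr, expressed as 665/615 nm ratio.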

[16] = molecular target: Beta-2 adrenergic receptor (Homo sapiens) (UniProt P07550); test: Adrenergic beta2 receptor (ADRB2) small molecule agonists, cell-based qHTS assay (AID 1963593);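 also: CHO cells stably overexpressing human ADRB2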
Outline: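 CHO cells stably over-expressing ADRB2 were plated overnight at 37C, then dosed with compounds plus a stimulation mix containing 100uM IBMX and 25uM Ro-20-1724 for 0.5hr at room temperature. cAMP was measured by HTRF competition, 1hr.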

[17] = molecular target: D(2) dopamine receptor (Homo sapiens) (UniProt P14416); test: Dopamine D2 receptor (DRD2) small molecule agonists, cell-based qHTS assay (AID 1963594); also: nearly all actives have a fitted effect of over 35% in size
Outline: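 HEK293 cells stably expressing human DRD2, pre-treated with PDE inhibitor Ro20-1724 (0.1 mM final) and compound 10 min at room temperature, then stimulated with NKH477 (200nM […]) for 30 min. cAMP read by HTRF (665/620 nm).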

[18] = molecular target: D(2) dopamine receptor (Homo sapiens) (UniProt P14416); test: Dopamine D2 receptor (DRD2) small molecule antagonists, cell-based qHTS assay (AID 1963595; active = well fitted inhibition curve with a large enough effect in the signal ratio in the repeat runs, with a control signal flat; the % refers to the signal ratio)
Outline: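 Human DRD2 antagonist qHTS measuring cAMP by HTRF. The cells are exposed to compound for 10 min, then to NKH477 (200 nM) and quinpirole (12 nM) for 30 min at RT, with Ro20-1724 (0.1 mM) present throughout.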

[19] = p53 small molecule agonists, cell-based qHTS assay with human liver microsomes: qHTS cell viability counter screen (AID 1963579); also: nearly all actives have a fitted effect of over 45% in size
Outline: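 Metabolically activated exposure: compounds, human liver microsomes and NADPH (0.5 mg/mL final apiece) were added to p53RE-bla cells seeded 5 h earlier, left 16 h at 37 C, and then assessed for viability by CellTiter-Glo luminescence.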

[20] = molecular target: 5-hydroxytryptamine receptor 2A (Homo sapiens) (UniProt P28223); test: 5-hydroxytryptamine receptor 2A (HTR2A) small molecule agonists, cell-based qHTS assay (AID 1963587); also: nearly all actives have a fitted effect of over 30% in size
Outline: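 CHO cells stably expressing human HTR2A, plated 18 h, loaded with calcium dye 1 h at 37 C. Agonist mode: compounds added and intracellular calcium fluorescence recorded kinetically for 2 min at 1 sec intervals.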

Chain of KiSS-1 receptor (Homo sapiens) (Q969F8 whole entry, looked up): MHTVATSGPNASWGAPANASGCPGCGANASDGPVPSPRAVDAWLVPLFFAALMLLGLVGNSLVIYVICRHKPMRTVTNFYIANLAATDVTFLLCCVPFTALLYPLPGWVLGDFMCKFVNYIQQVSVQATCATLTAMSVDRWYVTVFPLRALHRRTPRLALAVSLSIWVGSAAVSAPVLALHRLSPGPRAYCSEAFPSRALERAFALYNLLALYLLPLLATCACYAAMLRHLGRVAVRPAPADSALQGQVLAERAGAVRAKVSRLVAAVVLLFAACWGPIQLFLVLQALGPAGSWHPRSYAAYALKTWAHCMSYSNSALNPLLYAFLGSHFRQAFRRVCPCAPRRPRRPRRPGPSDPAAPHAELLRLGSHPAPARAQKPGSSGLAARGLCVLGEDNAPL
Chain of Muscarinic acetylcholine receptor M1 (Homo sapiens) (P11229 whole entry, looked up): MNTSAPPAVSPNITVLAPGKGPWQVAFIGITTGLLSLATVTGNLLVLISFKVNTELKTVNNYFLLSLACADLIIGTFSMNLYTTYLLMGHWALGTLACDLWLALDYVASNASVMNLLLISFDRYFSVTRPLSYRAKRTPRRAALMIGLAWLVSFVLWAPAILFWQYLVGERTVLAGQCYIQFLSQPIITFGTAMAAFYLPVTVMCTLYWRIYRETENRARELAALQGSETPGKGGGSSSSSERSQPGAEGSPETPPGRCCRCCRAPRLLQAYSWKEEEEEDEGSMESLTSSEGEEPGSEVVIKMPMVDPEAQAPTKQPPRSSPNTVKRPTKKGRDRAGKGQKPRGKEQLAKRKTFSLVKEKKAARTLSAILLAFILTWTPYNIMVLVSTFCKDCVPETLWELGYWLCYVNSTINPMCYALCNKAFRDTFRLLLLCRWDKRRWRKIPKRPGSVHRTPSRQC
Chain of 5-hydroxytryptamine receptor 2A (Homo sapiens) (P28223 whole entry, looked up): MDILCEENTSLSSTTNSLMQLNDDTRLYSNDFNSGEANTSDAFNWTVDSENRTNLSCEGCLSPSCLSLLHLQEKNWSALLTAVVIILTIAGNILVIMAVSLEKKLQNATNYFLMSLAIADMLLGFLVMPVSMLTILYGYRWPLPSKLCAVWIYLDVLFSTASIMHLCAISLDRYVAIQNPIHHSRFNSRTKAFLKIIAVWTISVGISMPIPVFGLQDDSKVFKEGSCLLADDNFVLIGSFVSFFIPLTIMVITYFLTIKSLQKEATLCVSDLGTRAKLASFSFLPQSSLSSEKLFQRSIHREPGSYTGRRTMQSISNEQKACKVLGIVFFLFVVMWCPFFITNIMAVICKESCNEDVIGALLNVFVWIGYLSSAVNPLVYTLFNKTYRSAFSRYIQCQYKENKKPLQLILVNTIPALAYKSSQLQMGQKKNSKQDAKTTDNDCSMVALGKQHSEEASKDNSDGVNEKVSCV
Chain of D(2) dopamine receptor (Homo sapiens) (P14416 whole entry, looked up): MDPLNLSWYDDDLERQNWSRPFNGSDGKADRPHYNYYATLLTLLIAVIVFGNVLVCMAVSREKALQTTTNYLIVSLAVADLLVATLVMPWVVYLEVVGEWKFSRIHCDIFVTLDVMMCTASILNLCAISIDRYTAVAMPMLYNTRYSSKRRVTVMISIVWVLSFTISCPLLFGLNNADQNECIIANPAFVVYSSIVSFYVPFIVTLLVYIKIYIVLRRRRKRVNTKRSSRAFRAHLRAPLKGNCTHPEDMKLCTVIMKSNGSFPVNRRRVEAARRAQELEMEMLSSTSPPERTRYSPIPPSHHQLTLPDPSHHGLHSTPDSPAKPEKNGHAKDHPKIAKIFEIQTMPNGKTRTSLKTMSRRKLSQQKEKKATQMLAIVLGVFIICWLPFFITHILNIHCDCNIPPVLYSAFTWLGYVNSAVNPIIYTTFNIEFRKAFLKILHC
Chain of Beta-2 adrenergic receptor (Homo sapiens) (P07550 whole entry, looked up): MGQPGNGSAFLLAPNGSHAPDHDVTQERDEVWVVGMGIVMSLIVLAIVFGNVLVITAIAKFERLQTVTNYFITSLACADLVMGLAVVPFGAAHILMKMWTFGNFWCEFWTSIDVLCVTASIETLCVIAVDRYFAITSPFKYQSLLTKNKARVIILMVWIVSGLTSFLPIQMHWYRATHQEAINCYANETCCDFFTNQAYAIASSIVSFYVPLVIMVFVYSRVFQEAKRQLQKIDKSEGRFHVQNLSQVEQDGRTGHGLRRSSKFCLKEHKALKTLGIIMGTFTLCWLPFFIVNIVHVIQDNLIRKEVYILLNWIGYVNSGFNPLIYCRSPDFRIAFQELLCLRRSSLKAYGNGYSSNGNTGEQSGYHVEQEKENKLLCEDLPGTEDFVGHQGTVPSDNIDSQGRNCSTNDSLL
Chain of Gonadotropin-releasing hormone receptor (Homo sapiens) (P30968 whole entry, looked up): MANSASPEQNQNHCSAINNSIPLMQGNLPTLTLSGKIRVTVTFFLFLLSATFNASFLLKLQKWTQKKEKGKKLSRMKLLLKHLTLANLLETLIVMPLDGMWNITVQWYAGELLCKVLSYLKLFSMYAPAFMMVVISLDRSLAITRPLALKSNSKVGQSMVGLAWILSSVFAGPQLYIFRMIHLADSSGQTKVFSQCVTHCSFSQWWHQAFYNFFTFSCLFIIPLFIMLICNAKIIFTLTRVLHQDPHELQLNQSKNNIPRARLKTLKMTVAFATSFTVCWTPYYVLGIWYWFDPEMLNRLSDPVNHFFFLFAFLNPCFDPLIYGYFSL

With `CCc1nc(N)nc(N)c1-c1ccc(Cl)cc1` the Potency [1] was “inactive”, the Potency [2] was 39.5 µM (active) and the Potency [3] was “inactive”. For the same molecule, the Potency [4] was “inactive”, the Potency [5] was “inactive” and the Potency [6] was “inactive”. The Potency [7] was “inactive”, the Potency [8] was 13.1 µM (active) and the Potency [9] was “inactive”. For the same molecule, the Potency [10] was “inactive”, the Potency [11] was “inactive” and the Potency [12] was “inactive”. The Potency [13] was “inactive”, the Potency [14] was “inactive” and the Potency [15] was “inactive”. The Potency [16] was “inactive”, the Potency [17] was “inactive” and the Potency [18] was “inactive”.

In the case of `CCCCC/C=C\C/C=C\CCCCCCCC(=O)O`, the Potency [2] is reported as “inactive”, the Potency [3] is reported as “inactive” and the Potency [4] is reported as “inactive”. The Potency [5] was “inactive”, the Potency [6] was “inactive” and the Potency [19] was “inactive”. The Potency [8] was “inactive”, the Potency [10] was “inactive” and the Potency [20] was “inactive”. For the same molecule, the Potency [11] was “inactive”, the Potency [12] was “inactive” and the Potency [16] was “inactive”. For the same molecule, the Potency [17] was “inactive” and the Potency [18] was “inactive”.

With `C=CCOC(=O)C(=C)C` the Potency [2] was “inactive”, the Potency [3] was “inactive” and the Potency [4] was “inactive”. For the same molecule, the Potency [5] was “inactive”, the Potency [6] was “inactive” and the Potency [19] was “inactive”. The Potency [7] was “inactive”, the Potency [8] was “inactive” and the Potency [9] was “inactive”. The Potency [10] was “inactive”, the Potency [20] was “inactive” and the Potency [11] was “inactive”. For the same molecule, the Potency [12] was “inactive”, the Potency [13] was “inactive” and the Potency [14] was “inactive”. For the same molecule, the Potency [15] was “inactive”, the Potency [16] was “inactive” and the Potency [17] was “inactive”. For the same molecule, the Potency [18] was “inactive”.

For `CCCCC(=O)O`, the Potency [1] was “inactive”, the Potency [2] was “inactive” and the Potency [3] was “inactive”. The Potency [4] was “inactive”, the Potency [6] was “inactive” and the Potency [19] was “inactive”. For the same molecule, the Potency [7] was “inactive”, the Potency [8] was “inactive” and the Potency [10] was “inactive”. The Potency [20] was “inactive”, the Potency [11] was “inactive” and the Potency [12] was “inactive”. For the same molecule, the Potency [13] was “inactive”, the Potency [14] was “inactive” and the Potency [15] was “inactive”. The Potency [16] was “inactive”, the Potency [17] was “inactive” and the Potency [18] was “inactive”.

With `NC(=O)c1cnccn1` the Potency [1] was “inactive”, the Potency [2] was “inactive” and the Potency [3] was “inactive”. The Potency [4] was “inactive”, the Potency [5] was “inactive” and the Potency [6] was “inactive”. The Potency [7] was “inactive”, the Potency [8] was “inactive” and the Potency [9] was “inactive”. For the same molecule, the Potency [14] was “inactive”, the Potency [16] was “inactive” and the Potency [17] was “inactive”. For the same molecule, the Potency [18] was “inactive”.

With `O=S(=O)(O)NC1CCCCC1` the Potency [2] was “inactive”, the Potency [3] was “inactive” and the Potency [4] was “inactive”. For the same molecule, the Potency [19] was “inactive”, the Potency [8] was “inactive” and the Potency [20] was “inactive”. For the same molecule, the Potency [11] was “inactive”, the Potency [12] was “inactive” and the Potency [13] was “inactive”. For the same molecule, the Potency [14] was “inactive”, the Potency [15] was “inactive” and the activation [16] was -21.4% [at 19 µM]. The Potency [17] was “inactive” and the Potency [18] was “inactive”.

For `Cc1ccc([N+](=O)[O-])cc1N`, the Potency [1] was “inactive”, the Potency [2] was “inactive” and the Potency [3] was “inactive”. The Potency [4] was “inactive”, the Potency [5] was “inactive” and the Potency [6] was “inactive”. For the same molecule, the Potency [7] was “inactive”, the Potency [8] was “inactive” and the Potency [10] was “inactive”. The Potency [20] was “inactive”, the Potency [12] was “inactive” and the Potency [13] was “inactive”. The Potency [14] was “inactive”, the Potency [15] was “inactive” and the Potency [16] was “inactive”. The Potency [17] was “inactive” and the Potency [18] was “inactive”.

For `CC(=O)Nc1cccc(O)c1`, the Potency [1] was “inactive”, the Potency [2] was “inactive” and the Potency [4] was “inactive”. For the same molecule, the Potency [5] was “inactive”, the Potency [6] was “inactive” and the Potency [19] was “inactive”. The Potency [7] was “inactive”, the Potency [8] was “inactive” and the Potency [9] was “inactive”. The Potency [13] was “inactive”, the Potency [14] was “inactive” and the Potency [15] was “inactive”. For the same molecule, the Potency [16] was “inactive”, the Potency [17] was “inactive” and the Potency [18] was “inactive”.

For `CC(C)c1cccc(C(C)C)c1`, the Potency [1] was “inactive”, the Potency [2] was “inactive” and the Potency [3] was “inactive”. The Potency [4] was “inactive”, the Potency [19] was “inactive” and the Potency [7] was “inactive”. The Potency [8] was “inactive”, the Potency [10] was “inactive” and the Potency [20] was “inactive”. For the same molecule, the Potency [11] was “inactive”, the Potency [12] was “inactive” and the Potency [13] was “inactive”. For the same molecule, the Potency [14] was “inactive”, the Potency [15] was “inactive” and the Potency [16] was “inactive”. The Potency [17] was “inactive” and the Potency [18] was “inactive”.
